In the supplement of paper PMC3334620:
Whole data set: some 33,000 sequences, median “E-score (-0.5 to 0.5)” near -0.012, cut for the highest 2% near 0.29. This is one part of a sample in which the highest values are shown more often than they occur.

target: T1, Ybr033w (UniProt P38073); assay: PBM E-score (8-mer binding enrichment) (E-score (-0.5 to 0.5)); higher = stronger / more preferred TF binding; details: protein concentration: 200 nM; construct: GST-full length
T1 sequence: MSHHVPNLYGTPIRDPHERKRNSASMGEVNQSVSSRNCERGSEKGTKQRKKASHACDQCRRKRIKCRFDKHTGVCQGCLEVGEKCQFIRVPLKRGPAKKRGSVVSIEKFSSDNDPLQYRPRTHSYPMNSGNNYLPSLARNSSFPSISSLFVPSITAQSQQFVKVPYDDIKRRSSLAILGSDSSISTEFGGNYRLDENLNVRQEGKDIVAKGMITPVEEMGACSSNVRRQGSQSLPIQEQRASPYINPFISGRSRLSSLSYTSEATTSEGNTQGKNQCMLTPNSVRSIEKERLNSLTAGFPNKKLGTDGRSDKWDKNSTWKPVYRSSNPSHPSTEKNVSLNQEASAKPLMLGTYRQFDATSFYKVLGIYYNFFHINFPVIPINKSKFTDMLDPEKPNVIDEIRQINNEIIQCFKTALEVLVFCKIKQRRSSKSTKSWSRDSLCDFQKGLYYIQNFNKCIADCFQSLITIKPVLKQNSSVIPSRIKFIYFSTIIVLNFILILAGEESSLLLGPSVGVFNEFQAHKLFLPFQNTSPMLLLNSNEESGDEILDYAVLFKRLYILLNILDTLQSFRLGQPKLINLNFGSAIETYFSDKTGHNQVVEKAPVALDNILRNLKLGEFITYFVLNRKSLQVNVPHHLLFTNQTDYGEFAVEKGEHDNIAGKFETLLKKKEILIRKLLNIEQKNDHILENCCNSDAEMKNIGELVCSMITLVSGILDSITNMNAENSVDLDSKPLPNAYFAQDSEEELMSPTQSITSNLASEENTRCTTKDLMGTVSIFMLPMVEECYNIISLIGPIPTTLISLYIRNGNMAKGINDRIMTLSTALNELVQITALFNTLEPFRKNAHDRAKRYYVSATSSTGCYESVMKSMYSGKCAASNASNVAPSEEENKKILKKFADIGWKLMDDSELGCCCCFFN
Outline: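 Universal all-10-mer Agilent arrays, double-stranded by primer extension on fresh or once-stripped slides, were probed with about 100-200 nM GST-tagged yeast transcription factors made by PURExpress. Fluorescent anti-GST detected bound protein, and masliner normalised the scans. E-scores from the Universal PBM Analysis Suite were given to each ungapped eight-base word pooled with its reverse complement.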

Sequence | PBM E-score
CTGGAAGA | 0.189
AAAAATAG | 0.296
CAGGAACG | -0.0646
AGGCAAAA | 0.222
TGCATTAA | 0.256
GCGCGCGC | 0.334
AAGGAAAC | 0.0412
TCTCAAAA | 0.143
CTGAACTA | 0.037
AATTGACG | -0.0634
CGATGAAC | -0.00159
AATTACGA | 0.277
AAAAGAAA | 0.179
ATATATCC | 0.372
AAAAAGTC | 0.22
CTGTTGTC | -0.0159
CAGGTGAA | 0.0712
GCGTGAAA | 0.0243
CTTCGGAA | 0.243
ATTTAGTC | 0.0709
GAAATTCA | 0.228
GCACTTCC | -0.149

Sequence | PBM E-score
ACGATAAT | 0.163
GATTGTTA | 0.0997
GAATATTC | 0.344
TCAAAACA | 0.298
ATTACTTA | 0.35
CAATGATC | 0.0568
CTTAATGA | -0.0192
TATAAAAA | 0.253
ATAAACAC | 0.241
AAGGCCTC | -0.21
CTAAAAAA | 0.267
CGGAGAAA | 0.39
TAAGCTTA | 0.102
AAGTTGAG | 0.0874
GAATTAAC | 0.249
AAAAATGA | 0.233
CTATTCCC | -0.043
AAATCGCT | -0.173
CTAATTTC | 0.181
TAGGAAAA | 0.229
CTATTAAA | 0.196
AAAAATAC | 0.304

Sequence | PBM E-score
AAATTATA | 0.215
AATAGGGG | -0.0543
CGGGAAAA | 0.298
GTGGAATA | 0.262
AGCTGGCC | -0.179
ACCACGAG | 0.0793
GAGGAACA | 0.171
ATTAACTC | 0.291
AATGTAAG | 0.288
AATGATAA | 0.192
AAAAAATA | 0.278
CGAATTCA | -0.00151
GAAAAAGC | 0.239
CCGAAATC | 0.0136
AATTCTCA | 0.204
AAAGTCGG | -0.122
AAAATCAA | 0.221
CGGGAACA | 0.331
CAGTAATG | 0.282
AGGAAAAG | 0.038
ACGGAACT | 0.0148
CTGCACAG | -0.0409

Sequence | PBM E-score
AATATTAT | 0.335
ATAAACAG | 0.0706
ACTTGGAG | -0.0202
GTATAAAC | 0.158
ACAGCCTG | -0.0521
CATTATCC | 0.224
CGCAAGCC | 0.0476
CGCCGCAC | -0.233
CGGAAGAA | 0.462
GTGGCTAA | 0.0232
CCTAAATC | 0.0625
ACTCGAAG | -0.242
GAATACTC | 0.0489
TGGGAAAA | 0.316
AGGGGAAG | -0.272
AATTTAAT | 0.319
CATATTTC | 0.213
ATAATATC | 0.28
CGGTGATA | 0.178
GTATAAAA | 0.289
TGTATTAA | 0.272
